These results are taken from PubChem BioAssay.

Assay [1] deals with Plasmodium falciparum Sir2 (PF13_0152, Sir2A). Description: Plasmodium falciparum Sir2A binding compounds – biochemical, small-molecule microarray, 635 nm fluorescence, primary screen (AID 1098).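 Also: score merges spot fluorescence intensity with its signal-to-noise ratio.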 The following applies: fluorescence 635 nm, higher = more signal.
Assay [2] in a line: probe aDKK1 binding to arrayed compounds – biochemical, biotinylated probe, 635/667 nm fluorescence, primary screen (AID 1099).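 Also: score merges 667nm spot fluorescence with signal to noise across triplicate slides.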 To be noted: small-molecule microarray, higher = more signal.
Assay [3] can be described thus: probe aCHRDL2 binding to arrayed compounds – biochemical, biotinylated probe, 635/667 nm fluorescence, primary screen (AID 1100). To be noted: small-molecule microarray, higher = more signal.
A short description of assay [4]: change in splice reporter luminescence, either direction, cell-based, HEK293, spliceosome inhibition project, primary screen (AID 1101).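 Also: HEK293 cells carrying a splicing-competent luciferase reporter gene; test concentration not given here.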 To be noted: HEK293 splicing luciferase reporter, 24 h, higher = more signal, called active from +8 up or from −8 down. For orientation: Reporter assays use an easily measured gene product as a stand-in for the process of interest.

Assay [5] concerns the target Fibroblast growth factor 10 (Homo sapiens) (UniProt O15520). Description: compounds binding fibroblast growth factor 10 – biochemical, small-molecule microarray, 635 nm fluorescence, primary screen (AID 1102). To be noted: FGF10 binding, fluorescence 635 nm, higher = more signal.
Assay [6] has as its system glycogen synthase kinase-3 (GSK3A per assay name; protocol says GSK3B). Description: compounds binding glycogen synthase kinase-3 – biochemical, small-molecule microarray, 635 nm fluorescence, GSK3A, primary screen (AID 1103). Also: the record names both GSK3A and GSK3B. To be noted: fluorescence 635 nm, higher = more signal.
Assay [7] deals with Epidermal growth factor receptor (Homo sapiens) (UniProt P00533). Description: compounds binding epidermal growth factor receptor – biochemical, small-molecule microarray, 635 nm fluorescence, primary screen (AID 1104).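 Also: score merges 667 nm emission intensity with spot signal to noise over triplicate slides.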 The following applies: EGFR binding, higher = more signal.
Sequence of Epidermal growth factor receptor (Homo sapiens) (P00533 whole entry, looked up): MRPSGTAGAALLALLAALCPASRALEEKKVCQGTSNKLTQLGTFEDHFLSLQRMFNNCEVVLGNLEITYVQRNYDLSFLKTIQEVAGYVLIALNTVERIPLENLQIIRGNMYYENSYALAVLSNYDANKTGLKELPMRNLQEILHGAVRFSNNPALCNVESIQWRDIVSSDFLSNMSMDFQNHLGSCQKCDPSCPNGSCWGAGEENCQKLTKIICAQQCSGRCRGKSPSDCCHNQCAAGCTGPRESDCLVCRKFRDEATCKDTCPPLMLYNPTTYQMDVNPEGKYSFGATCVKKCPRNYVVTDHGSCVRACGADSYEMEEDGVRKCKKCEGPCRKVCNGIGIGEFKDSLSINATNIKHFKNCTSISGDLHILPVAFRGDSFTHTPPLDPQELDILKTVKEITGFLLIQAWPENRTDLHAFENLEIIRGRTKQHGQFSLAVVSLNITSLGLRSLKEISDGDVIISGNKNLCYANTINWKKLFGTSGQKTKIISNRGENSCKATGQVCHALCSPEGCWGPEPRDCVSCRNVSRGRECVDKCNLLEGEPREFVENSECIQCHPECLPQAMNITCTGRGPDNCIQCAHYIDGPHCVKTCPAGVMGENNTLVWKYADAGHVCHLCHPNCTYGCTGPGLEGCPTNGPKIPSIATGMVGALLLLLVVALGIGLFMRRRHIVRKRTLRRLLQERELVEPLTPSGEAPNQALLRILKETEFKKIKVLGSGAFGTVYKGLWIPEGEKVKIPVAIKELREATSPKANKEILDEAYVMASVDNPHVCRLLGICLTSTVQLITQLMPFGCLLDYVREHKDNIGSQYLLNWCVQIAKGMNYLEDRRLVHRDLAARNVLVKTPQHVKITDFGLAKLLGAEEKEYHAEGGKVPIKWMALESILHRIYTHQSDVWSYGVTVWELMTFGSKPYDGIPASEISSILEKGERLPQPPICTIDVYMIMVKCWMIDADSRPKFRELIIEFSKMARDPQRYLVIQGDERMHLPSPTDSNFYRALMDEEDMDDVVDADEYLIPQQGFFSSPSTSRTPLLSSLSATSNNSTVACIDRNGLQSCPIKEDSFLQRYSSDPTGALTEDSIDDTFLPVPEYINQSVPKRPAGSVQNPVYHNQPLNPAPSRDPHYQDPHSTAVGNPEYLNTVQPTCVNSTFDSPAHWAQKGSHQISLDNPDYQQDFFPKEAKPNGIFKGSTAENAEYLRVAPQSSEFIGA
The target in assay [8] is Follistatin-related protein 3 (Homo sapiens) (UniProt O95633). The assay can be described thus: compounds binding follistatin-related protein 3 – biochemical, small-molecule microarray, 635 nm fluorescence, primary screen (AID 1105).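 Also: score merges emission near 667 nm and signal to noise per printed spot across three slides.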 To be noted: FSTL3 binding, higher = more signal.
Sequence of Follistatin-related protein 3 (Homo sapiens) (O95633 whole entry, looked up): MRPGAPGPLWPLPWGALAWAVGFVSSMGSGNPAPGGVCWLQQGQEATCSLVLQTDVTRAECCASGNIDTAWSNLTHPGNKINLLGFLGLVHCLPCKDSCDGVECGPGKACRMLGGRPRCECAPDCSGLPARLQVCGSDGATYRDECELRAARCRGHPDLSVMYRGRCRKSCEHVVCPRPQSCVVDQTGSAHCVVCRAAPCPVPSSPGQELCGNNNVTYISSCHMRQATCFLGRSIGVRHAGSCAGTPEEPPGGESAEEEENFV
The target in assay [9] is Dickkopf-related protein 1 (Homo sapiens) (UniProt O94907). The assay can be described thus: small molecules binding DKK1 protein – biochemical, small-molecule microarray, 635 nm fluorescence scan, primary screen (AID 1106).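 Also: score merges emission near 667 nm with signal to noise over three replicate slides.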 To be noted: higher = more signal.
Sequence of Dickkopf-related protein 1 (Homo sapiens) (O94907 whole entry, looked up): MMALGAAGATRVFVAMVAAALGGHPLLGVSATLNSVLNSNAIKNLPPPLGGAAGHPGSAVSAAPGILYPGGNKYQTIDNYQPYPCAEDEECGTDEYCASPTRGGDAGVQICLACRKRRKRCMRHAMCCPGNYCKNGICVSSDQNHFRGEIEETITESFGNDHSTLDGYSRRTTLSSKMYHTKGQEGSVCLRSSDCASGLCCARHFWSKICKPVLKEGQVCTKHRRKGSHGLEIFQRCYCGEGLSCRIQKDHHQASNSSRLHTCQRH
Assay [10] relates to Inhibin beta A chain (activin A). Description: small molecules binding activin A – biochemical, small-molecule microarray, 635 nm fluorescence scan, primary screen (AID 1107).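 Also: mouse activin A protein probed at 4.33 µg/mL on printed slides; score merges bound-protein fluorescence near 667 nm with spot signal-to-noise.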 The following applies: INHBA, higher = more signal.
In assay [11] the test system is Human papillomavirus type 1a protein E7 (residues 44-93). The assay can be described thus: small molecules binding HPV E7 44-93 – biochemical, small-molecule microarray, residues 44-93, 635 nm fluorescence, primary screen (AID 1108).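 Also: E7 fragment applied at 1 µg/mL in TBST for 1 h at 4 C; score combines spot fluorescence with its signal to noise ratio.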 To be noted: fluorescence 635 nm, higher = more signal.
Assay [12] is described as follows: hepatitis C replication reporter changes, two-sided – Huh7 cells, luciferase reporter, HCV replication inhibitor project, primary screen (AID 1109).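 Also: huh7 hepatoma cells harbouring a luciferase neomycin HCV replicon reporter; luciferase luminescence as measure of HCV replicon replication; test concentration not given here.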 The following applies: Huh7 HCV replicon luciferase reporter, 48 h; higher = more signal.
Assay [13] addresses Left-right determination factor 2 (Homo sapiens) (UniProt O00292). Description: small molecules binding LEFTY2 protein – biochemical, small-molecule microarray, 635 nm fluorescence scan, primary screen (AID 1110). The following applies: higher = more signal.
In assay [14] the target is Calmodulin-1 (Homo sapiens) (UniProt P0DP23). Description: small molecules binding calmodulin-1 with EGTA – biochemical, small-molecule microarray, Cy5-labelled CALM1, profiling panel (AID 1111).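 Also: labelled calmodulin applied in Tris saline Tween buffer holding calcium plus EGTA and DTT.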 To be noted: Cy5-CALM1 binding fluorescence, higher = more signal.
The target is the same in assay [15]. Description: small molecules binding Ca-loaded calmodulin-1 – biochemical, small-molecule microarray, Cy5-labelled CALM1, plus calcium, artefact control for SMM control-protein annotation, profiling panel (AID 1112).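 Also: score merges spot fluorescence with signal to noise from triplicate slides.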 To be noted: Cy5-CALM1 binding fluorescence, higher = more signal.
Assay [16] in a line: probe aWnt5a binding to arrayed compounds – biochemical, biotinylated probe, 635/667 nm fluorescence, primary screen (AID 1113).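 Also: score merges 667 nm fluorescence intensity with signal-to-noise per printed feature.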 To be noted: small-molecule microarray, higher = more signal.
Assay [17] is described as follows: probe aShh binding to arrayed compounds – biochemical, biotinylated probe, 635/667 nm fluorescence, primary screen (AID 1114).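 Also: probe is biotin-labelled aShh protein from a stem cell growth factor screen; measures binding of labelled protein to compounds printed on the slide; score merges feature fluorescence at 667 nm with signal-to-noise.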 To be noted: small-molecule microarray, higher = more signal.
The nature of assay [18]: probe aNog binding to arrayed compounds – biochemical, biotinylated probe, 635/667 nm fluorescence, primary screen (AID 1115).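 Also: probe is biotinylated aNog protein used at 0.15 µg/mL for 1 h at 4 C; z-score combines 667 nm fluorescence of each spot with its signal to noise.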 The following applies: small-molecule microarray, higher = more signal.
The target of assay [19] is Torsin-1A-interacting protein 1 (Homo sapiens) (UniProt Q5JTV8). The assay can be described thus: compound microarray binding of lysate hLAP1 – cell lysate, small-molecule microarray, COS7 lysate, 635/667 nm fluorescence, primary screen (AID 1116). The following applies: 635 nm fluorescence, higher = more signal.
Sequence of Torsin-1A-interacting protein 1 (Homo sapiens) (Q5JTV8 whole entry, looked up): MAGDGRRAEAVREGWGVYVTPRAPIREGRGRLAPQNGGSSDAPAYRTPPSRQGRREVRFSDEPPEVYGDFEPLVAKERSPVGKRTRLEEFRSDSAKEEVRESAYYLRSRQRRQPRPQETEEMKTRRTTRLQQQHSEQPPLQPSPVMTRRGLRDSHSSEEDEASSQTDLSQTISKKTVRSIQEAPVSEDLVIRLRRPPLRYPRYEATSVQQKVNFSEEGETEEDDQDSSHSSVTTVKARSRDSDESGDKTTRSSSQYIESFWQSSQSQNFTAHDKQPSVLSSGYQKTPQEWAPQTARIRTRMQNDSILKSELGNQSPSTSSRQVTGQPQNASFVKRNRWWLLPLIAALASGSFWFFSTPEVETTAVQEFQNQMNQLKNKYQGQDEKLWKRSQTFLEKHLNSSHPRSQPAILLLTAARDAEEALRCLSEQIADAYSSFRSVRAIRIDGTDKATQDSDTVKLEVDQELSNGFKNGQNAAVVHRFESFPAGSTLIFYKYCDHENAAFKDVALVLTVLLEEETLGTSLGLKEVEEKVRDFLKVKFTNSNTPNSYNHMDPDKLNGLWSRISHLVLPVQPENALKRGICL
Assay [20] deals with Alpha-bungarotoxin (Bungarus multicinctus) (UniProt P60615). Description: compounds binding labelled alpha-BTX control protein – biochemical, small-molecule microarray, Alexa647 label, 635/667 nm fluorescence, artefact control for SMM control protein annotation, profiling panel (AID 1117). The following applies: alpha-BTX-A647 binding fluorescence, higher = more signal.
Sequence of Alpha-bungarotoxin (Bungarus multicinctus) (P60615 whole entry, looked up): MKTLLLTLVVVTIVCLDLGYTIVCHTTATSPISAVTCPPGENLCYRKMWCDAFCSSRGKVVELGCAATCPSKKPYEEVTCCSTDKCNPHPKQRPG

Calls of active or inactive are those of the source.

Sequence of Left-right determination factor 2 (Homo sapiens) (O00292 whole entry, looked up): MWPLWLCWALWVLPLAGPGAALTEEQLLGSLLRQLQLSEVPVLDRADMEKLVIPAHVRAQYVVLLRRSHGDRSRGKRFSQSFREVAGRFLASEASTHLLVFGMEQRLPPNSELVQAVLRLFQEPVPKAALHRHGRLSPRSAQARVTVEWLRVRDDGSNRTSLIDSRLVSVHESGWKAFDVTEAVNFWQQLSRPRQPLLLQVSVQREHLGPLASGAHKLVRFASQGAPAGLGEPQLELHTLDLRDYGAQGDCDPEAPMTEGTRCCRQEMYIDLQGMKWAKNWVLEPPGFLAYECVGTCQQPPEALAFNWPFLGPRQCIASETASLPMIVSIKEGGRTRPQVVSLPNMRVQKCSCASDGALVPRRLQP
Sequence of Fibroblast growth factor 10 (Homo sapiens) (O15520 whole entry, looked up): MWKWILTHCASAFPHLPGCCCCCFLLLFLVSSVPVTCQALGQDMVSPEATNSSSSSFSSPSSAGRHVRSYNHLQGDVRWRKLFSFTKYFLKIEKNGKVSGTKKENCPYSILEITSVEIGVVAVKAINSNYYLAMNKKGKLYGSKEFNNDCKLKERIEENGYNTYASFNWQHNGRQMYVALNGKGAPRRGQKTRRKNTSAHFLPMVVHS

Turning to `COCCOC(=O)N1C(=O)[C@@]2(c3cc(C#CCNC(N)=O)ccc31)[C@H](c1ccc(OCCO)cc1)N1[C@H](c3ccccc3)[C@H](c3ccccc3)OC(=O)[C@H]1[C@@H]2C(=O)Nc1nc2ccccc2s1`, the composite z-score in assay [1] was 0.337; in assay [2] it was 0.997; in assay [3] it was 0.88; in assay [5], 0.574; in assay [6], -0.289; in [7], 0.0231. Also, the composite z-score in [8] came to 1.01; in [9], 1; in assay [10], 0.926; in assay [11], 0.376; in assay [13], 1.24; in assay [14], 0.669. Also, the composite z-score stood at 0.701 in [15]; 0.0136 in assay [16]; 0.187 in [17]; 0.402 in assay [18]; 0.114 in [19]; 1.37 in assay [20]. Also, the figures for the z-score in [4] and in assay [12] were 0.0697 (inactive) and -1.11, respectively.
For the compound `C/C(=N\O)C(=O)NCCCCCNC(=O)OCc1ccccc1`, the composite z-score in assay [1] was 0.807; in assay [2], -0.186; in assay [3], -0.472; in assay [5], 0.554; in [6] it was 0.777; in [7], 0.479. Moreover, the composite z-score was 1.03 in assay [8]; 0.497 in assay [9]; 0.102 in [10]; 0.63 in assay [11]; 0.516 in assay [13]; 0.169 in assay [14]. The composite z-score in [15] is -0.269; in [16], 0.0115; in assay [17] it was -0.262; in assay [18], 0.32; in assay [19] it was 0.371; in [20], 1.06. For the same compound, the z-score in assay [4] is -0.508 (inactive); in assay [12], -0.0365.
`CCOC(=O)C1=CC[C@@H](c2ccc(-c3ccc(OCc4ccccc4)cc3)c(OC)c2)N(S(=O)(=O)c2ccc(C)cc2)[C@H]1c1ccccc1`: the composite z-score stood at 1.13 in assay [1]; 0.583 in assay [2]; 0.721 in [3]; 1.24 in [5]; 1.28 in [6]; 0.12 in assay [7]. For the same compound, the composite z-score in assay [8] is 1.38; in assay [9], 0.273; in assay [10] it was 0.765; in assay [11], 1.39; in assay [13], 0.4; in assay [14], 1.64. Also, the composite z-score in assay [15] was 0.126; in assay [16], 0.0279; in assay [17], -0.0171; in [18], -0.226; in assay [19] it was 0.373; in [20] it was 1.27. The z-score was -1.44 (inactive) in assay [4] and -1.76 in assay [12].
For `CCN1C(C)=C(C(=O)OC)[C@@H](c2ccccc2)N2C(=O)[C@](O)(C(=O)OC)[C@@H](c3ccccc3)C(C(C)=O)=C12`, the composite z-score in assay [1] is -1.67; in [2] it was 0.182; in assay [3], -0.539; in [5], 0.799; in [6], 0.529; in [7] it was 0.621. In addition, the composite z-score in [8] is 1.04; in [9] it was 0.515; in assay [10] it was 1.15; in [11], -0.0269; in assay [13], 0.784; in [14] it was -0.693. Besides, the composite z-score is -0.0342 in [15]; -0.0125 in assay [16]; -0.262 in [17]; 0.19 in assay [18]; 0.0025 in assay [19]; -0.576 in [20]. In addition, the figures for the z-score in [4] and in [12] were -2.82 (inactive) and -0.279, respectively.
With `O=C(CS)NCCCCCNC(=O)[C@H]1C[C@H]2C(=O)N3CCC[C@H]3C(=O)N2[C@H]1c1ccc(O)cc1`, the composite z-score is 0.203 in [1]; -0.18 in assay [2]; -0.196 in [3]; -0.0763 in assay [5]; -1.07 in assay [6]; 0.392 in [7]. In addition, the composite z-score was -0.47 in [8]; 0.844 in [9]; 0.594 in assay [10]; -0.295 in [11]; 0.679 in [13]; 1.45 in assay [14]. The composite z-score in assay [15] is 1.22; in [16], -0.197; in assay [17], 0.046; in assay [18], -0.0207; in assay [19] it was 2.97; in assay [20], -1.3. Besides, the z-score in assay [4] was -1.45 (inactive); in [12] it was 0.0187.
